Source: PubChem BioAssay (NCI)
About 83,000 compounds went through this panel and 20% of them were active in at least one assay; those are over-represented in the sample as a whole.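 Each cell line was grown in a 96-well plate and treated with one concentration of compound for 48 hours. Values below 10 were considered active.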 Unmarked numbers belong to inactive results. Activity calls are given as the source filed them.

Test system: HL-60(TB) leukemia
Experiment: NCI-60 one-dose screen, 48 h (100 = growth as untreated, 0 = no growth, -100 = all killed)
Settings: 10 µM unless noted

| Compound | growth |
| --- | --- |
| NC(=S)n1c(=O)n(-c2cccc(C(F)(F)F)c2)c(=O)c2cc(-c3ccc(F)cc3F)ccc21 | -46.8% (active) |
| COc1ccc(-n2c(SCc3n[nH]c(=S)o3)nc3ccc(Cl)cc3c2=O)cc1 | 109% |
| CCN1C(=O)N(CC)C2SC(N/N=C/C=C/c3ccccc3OC)=NC21 (stereo not drawn) | -9.85% (active) |
| Fc1cc(F)cc(NNC(=S)c2ccccc2)c1 | 30.5% |
| O=C(CNc1nc(-c2cccc([N+](=O)[O-])c2)cs1)Nc1cccc(Cl)c1 | 105% |
| C=CCn1c(SCC(=O)Nc2ccc(OC)cc2)nnc1-c1ccc(Cl)cc1 | 78% |
| COc1ccc(C(=O)/C=C/c2ccc(Oc3nc(NCCO)nc(N4CCOCC4)n3)c(OC)c2)cc1 | 15.5% |
| CN1CCC[C@]2(C)[C@H]3CC[C@@H]4[C@@H]5[C@H]6OC[C@@]5(CCC6(C)C)CC[C@@]4(C)[C@]3(C)CC[C@H]2C1(C)C | 30.6% |
| COC[C@]12CC[C@@H](C)[C@H](C)[C@H]1C1=CC[C@@H]3[C@@]4(C)CCCNC(C)(C)[C@@H]4CC[C@@]3(C)[C@]1(C)CC2 | -47.1% (active) |
| Cc1ccc2c(n1)C(=O)C(Cl)=C(Nc1cccc(C(=O)OC(C)(C)C)c1)C2=O | 16.7% |
| Cc1ccc(N2CCN(C3=C(Cl)C(=O)c4ncccc4C3=O)CC2)cc1 | 3.39% (active) |
| NC(N)=NS(=O)(=O)c1ccc(N=Nc2c(N)nn(-c3ccc([N+](=O)[O-])cc3[N+](=O)[O-])c2N)cc1 | 97.3% |
| Clc1cccc(/C=N/Nc2nc(N/N=C/c3cccc(Cl)c3)nc(N3CCOCC3)n2)c1 | -9.74% (active) |
